According to PubChem BioAssay (Tox21):
“And” between values parts separate entries of the source, which are not always exact repeats. Equal values may be shown once. Results filed as inconclusive are left out. Entries that show only a call come without a potency. A structure can be active in one record and inactive in another. The source made the active and inactive calls. The call rests on the fitted dose curve; in most records, active means well fitted cell-killing curve with a large enough effect in the repeat runs; inconclusive means weak or mixed curves; inactive means flat fitted curve, though single readings scatter.

test: qHTS RealTime-Glo MT Cell Viability Assay in HepG2 cells - 16 hour (AID 1224885); conditions: RealTime-Glo luminescence; series mostly up to 76.8 µM; activity change, negative = cytotoxic: at the top concentration; further: nearly all actives have a fitted effect of over 50% in size
From the text: U.S. Tox21 Program National Center for Advancing Translational Sciences [NCATS] NIH Chemical Genomics Center [NCGC] U.S. Environmental Protection Agency [EPA] National Institutes of Environmental Health Sciences [NIEHS] National Toxicology Program [NTP] U.S. Food and Drug Administration [FDA] Tox21 Assay Overview: Measure of cell viability is critical in the cell-base assay. Analysis of cell viability is necessary for the characterization of cell responses to cytotoxic drugs and environmental stress. A RealTime-Glo MT Cell Viability Assay to monitor cell viability in real time of continues cell culture during 40 hours of compound treatment was used to screen Tox21 10K library compounds in HepG2 cells. The RealTime-Glo MT Cell Viability Assay is a nonlytic, homogeneous, bioluminescent method to measure cell viability in real time using a simple, plate-based method. The assay involves adding NanoLuc luciferase and a cell-permeant prosubstrate to cells in culture. Viable cells reduce the proprietary prosubstrate to generate a substrate for NanoLuc luciferase. This substrate diffuses from cells into the surrounding culture medium, where it is rapidly used by the NanoLuc Enzyme to produce a luminescent signal. The signal correlates with the number of viable cells, making the assay well suited for cytotoxicity studies.
Tox21 Assay Protocol Summary: The mixture of HepG2 cell suspension and reagents were dispensed at 600cells/6 ul/well in 1536-well tissue culture treated black solid bottom plates using a Multidrop dispenser. After the assay plates were incubated at a 37 C/5% CO2 incubator for 5 hours, 23 nL of compounds dissolved in DMSO, positive and negative controls was transferred to the assay plate by a pintool work station. The plates were incubated at 37 C for 40 hours. The luminescence intensity were measured at 0h, 8h, 16h, 24h, 32h and 40h time points using ViewLux plate reader during compound treatment.
Potency means the concentration at half of the fitted maximal effect.

SMILES | activity change, negative = cytotoxic | Potency
COc1ccc(-c2coc3cc(O)cc(O)c3c2=O)cc1 | -20.1% (inactive) | –
CC(=O)[C@@]1(O)CC[C@H]2[C@@H]3C[C@H](C)C4=CC(=O)C=C[C@]4(C)[C@@]3(F)[C@@H](O)C[C@@]21C | – | inactive
Oc1ccc(C(c2ccc(O)cc2)C(Cl)(Cl)Cl)cc1 | -5.9% (inactive) | –
O=S1(=O)CCCO1 | – | inactive
CC(=O)Oc1c(C)c(C)c2c(c1C)CC[C@@](C)(CCC[C@H](C)CCC[C@H](C)CCCC(C)C)O2 | – | inactive
COC(=O)C(C)Oc1ccc(Oc2ncc(C(F)(F)F)cc2Cl)cc1 (stereo not given) | – | inactive
C=C[C@@]1(C)CC(=O)[C@]2(O)[C@@]3(C)[C@@H](O)CCC(C)(C)[C@@H]3[C@H](O)[C@H](OC(C)=O)[C@@]2(C)O1 | – | inactive
OC[C@H]1O[C@@H]2O[C@H]3[C@H](O)[C@@H](O)[C@@H](O[C@H]4[C@H](O)[C@@H](O)[C@@H](O[C@H]5[C@H](O)[C@@H](O)[C@@H](O[C@H]6[C@H](O)[C@@H](O)[C@@H](O[C@H]7[C@H](O)[C@@H](O)[C@@H](O[C@H]1[C@H](O)[C@H]2O)O[C@@H]7CO)O[C@@H]6CO)O[C@@H]5CO)O[C@@H]4CO)O[C@@H]3CO | – | inactive
CC[C@]12CCCN3CCc4c(n(c5ccccc45)[C@@](O)(C(=O)OC)C1)[C@@H]32 | – | inactive
CC/C=C\C/C=C\C/C=C\CCCCCCCC(=O)O | – | inactive
C=C1C[C@H]2[C@@H]3C=C(C)C4=CC(=O)CC[C@]4(C)[C@H]3CC[C@]2(C)[C@@]1(OC(C)=O)C(C)=O | – | inactive
Nc1ccc(N)c(Cl)c1 | – | inactive and 43.6 µM (active)
COC(=O)CC(=O)OC | – | inactive
NCCOCCO | – | inactive
Cc1ccc([N+](=O)[O-])c(C)c1 | – | inactive
C[C@]12CC[C@@H]3c4ccc(O)cc4CC[C@H]3[C@@H]1CC[C@@H]2O | – | inactive
CC(=O)OC(C)C | – | inactive
O=[Se](O)O | – | inactive
CN(C)/N=N/c1nc[nH]c1C(N)=O | – | inactive
CCCCCC1C(=O)CCC1CC(=O)OC (stereo not given) | – | inactive

SMILES | activity change, negative = cytotoxic | Potency
C=CC(C)(O)CCC=C(C)C (stereo not given) | – | inactive
CCCCCCCC/C=C\CCCCCCCC(=O)O | – | inactive
c1ccc2c(c1)ccc1cc3c(ccc4ccccc43)cc12 | – | inactive
CCCCCC=O | – | inactive
CC(C)(Oc1ccc(Cl)cc1)C(=O)O | – | inactive
Nc1ccc(O)c(N)c1 | – | inactive
C=CCNCC=C | – | inactive
O=C1CCc2ccccc2O1 | – | inactive
C1CN(SSN2CCOCC2)CCO1 | -2.99% (inactive) | –
CCO[Si](CCCNC(N)=O)(OCC)OCC | – | inactive
CC(C)=CCO | – | inactive
COc1cc([C@H]2Oc3cc([C@H]4Oc5cc(O)cc(O)c5C(=O)[C@@H]4O)ccc3O[C@@H]2CO)ccc1O | – | inactive
CC(C)[N+](C)(CCOC(=O)C1c2ccccc2Oc2ccccc21)C(C)C | – | inactive
C=CN1CCCC1=O | – | inactive
O=C(O)COCCN1CCN(C(c2ccccc2)c2ccc(Cl)cc2)CC1 (stereo not given) | – | inactive
CN1CCOCC1 | – | inactive
C[N+](C)(C)CCO | – | inactive
O=C(O)CCCCCCCCCCCC(=O)O | – | inactive
OC[C@@H](O)[C@@H](O[C@@H]1O[C@H](CO)[C@H](O)[C@H](O)[C@H]1O)[C@H](O)[C@@H](O)CO | – | inactive
Cc1ccc(S(=O)(=O)NCl)cc1 | – | inactive
